Records with an inconclusive call do not appear. Active and inactive are the calls of the source. Calls come from the whole dose curve; as a rule, active = well fitted inhibition curve with a large enough effect; inconclusive = small, poorly fitted or top-dose-only effect; inactive = no such curve, though single readings can be large or run the other way.
What follows are molecules tested against Coelenterazine h 2-monooxygenase (Renilla reniformis) (UniProt P27652) (assay: qHTS Assay for Inhibitors of Sea Pansy Luciferase from the GSK Published Protein Kinase Inhibitor Set). Details: purified Renilla luciferase, luminescence; series mostly up to 57.5 µM; activity change, negative = inhibition: at the top concentration.
Outline: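 qHTS (roughly 60 uM down to 300 pM) against 1 nM Renilla luciferase, substrate coelenterazine h 5 uM, Tris acetate pH 7.5 buffer with NaCl, Tween-20 and BSA. Luminescence measured after an average 2 min incubation.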

Sequence of Coelenterazine h 2-monooxygenase (Renilla reniformis) (P27652 whole entry, looked up): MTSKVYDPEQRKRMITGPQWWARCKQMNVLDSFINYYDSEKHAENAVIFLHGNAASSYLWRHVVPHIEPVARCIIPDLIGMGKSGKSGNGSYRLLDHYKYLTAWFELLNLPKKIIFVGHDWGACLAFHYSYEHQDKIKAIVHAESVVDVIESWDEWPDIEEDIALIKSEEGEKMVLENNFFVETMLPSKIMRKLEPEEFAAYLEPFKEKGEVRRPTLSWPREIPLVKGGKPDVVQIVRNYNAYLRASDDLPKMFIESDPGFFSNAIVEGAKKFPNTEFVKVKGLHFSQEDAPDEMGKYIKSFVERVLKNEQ

| SMILES | activity change, negative = inhibition | Potency |
| --- | --- | --- |
| CCCNc1cccc(-n2ncc3c(NN=Cc4ccncc4)ncnc32)c1 | 21.5% (inactive) |  |
| Cc1nc(-c2ccccc2)n2nc(NCCCN3CCOCC3)ncc12 | 7.85% (inactive) |  |
| Cc1cc(O)cc(C)c1C=Cc1cncc(-c2nn[nH]n2)c1 | 35.1% (inactive) |  |
| O=C1N=c2ccc(N=Cc3c(O)[nH]c4ccccc34)cc2=N1 | 21.9% (inactive) |  |
| COc1ccc(Nc2ncc(-c3ccccc3)o2)cc1OC | 2.7% (inactive) |  |
| c1cnn2ncc(-c3ccnc(NCCCN4CCOCC4)n3)c2c1 | 20.5% (inactive) |  |
| CCn1c(-c2nonc2N)nc2cncc(C(=O)N3CCC(N)C3)c21 (stereo not drawn) | 2.39% (inactive) |  |
| COc1cc(Nc2ncc(-c3ccccc3)o2)cc(OC)c1 | 12.4% (inactive) |  |
| COc1cccc(C=NNc2ncnc3c2cnn3-c2cccc(OC)c2)c1 | 30.6% (inactive) |  |
| Nc1nc(-c2ccccn2)c(-c2ccc3ncccc3n2)s1 | 20.8% (inactive) |  |
| CC1=C(C(=O)Nc2cc(Cl)c3[nH]ncc3c2)C(c2ccc(C(F)(F)F)cc2)CC(=O)N1 (stereo not drawn) | 14.7% (inactive) |  |
| O=C1NC(=O)C(c2cccc(Cl)c2)=C1Nc1ccc(Cl)c(C(=O)O)c1 | 30.4% (inactive) |  |
| Cc1ccc(C(=O)NC2CCC2)cc1-c1ccc(C(=O)NCC2CC2)cc1 | -28% (inactive) |  |
| c1ccc(Oc2ccc(Nc3ncc(-c4ccccc4)o3)cc2)cc1 | 36.9% (inactive) |  |
| Nc1nc(-c2cccc(Cl)c2)c(-c2ccc3ncccc3n2)s1 | -0.406% (inactive) |  |
| COc1cccc(-n2nc(C)c3c(NN=C(C)c4ccncc4)ncnc32)c1 | 22.2% (inactive) |  |
| CN(C)C(=O)OC1CNC(C#Cc2cc3ncnc(Nc4ccc(OCc5cccc(F)c5)c(Cl)c4)c3s2)C1 (stereo not drawn) |  | inactive |
| O=C(Nc1ccc(Oc2ccc3nc(NC(=O)c4ccccc4)[nH]c3c2)cc1)Nc1cc(C(F)(F)F)ccc1F | 4.44% (inactive) |  |
